Out of some 1,400 compounds screened, about 30 (2%) were called active. About 15% were inconclusive and are not listed. Calls come from the whole dose curve; as a rule, active = well fitted inhibition curve with a large enough effect; inconclusive = small, poorly fitted or top-dose-only effect; inactive = flat fitted curve, though single readings scatter. The entries come from a sample that favours actives as a whole.
% is set by controls: 0 for no effect and ±100 for the full control effect; potency is the fitted concentration of half-maximal effect.

A short description of the experiment: Firefly Luciferase Counterscreen for Inhibitors of ATXN expression. As to conditions: luminescence; series mostly up to 57.5 µM; activity change, negative = inhibition: at the top concentration. From the text:
University of Utah School of Medicine, Salt Lake City, Utah
Spinocerebellar ataxia type 2 (SCA2) is a multisystem neurodegenerative disease caused by a dominantly acting mutation leading to expansion of a polyQ domain in the ataxin-2 protein (ATXN2). SCA2 patients develop progressive ataxia and later lose function in other neuronal systems. Prominent parkinsonian signs develop in some patients. Like many neurodegenerative disorders, no symptomatic or disease-modifying treatments are known.
The primary objective of the proposed research is to identify compounds inhibiting ATXN2 expression and to test them for efficacy in SCA2 mouse models. We have developed a cell-based assay paired with an in vivo mouse model using identical luciferase expression constructs. This approach takes advantage of an ATXN2-luciferase transgene, with the luciferase gene flanked by the upstream and downstream portions of the ATXN2 gene. Here we describe a 5-7 dose quantitative high thoroughput screen (qHTS) for compounds lowering ATXN2 expression. We screened the NIH Molecular Libraries Small Molecule Repository (MLSMR) and NCGC's mechanistically annotated (MIPE) and drug repurposing (NPC) collections of compounds for lowering expression of an ATXN2-luciferase reporter in HEK-293 cells. The assay is a multiplexed cell viability assay to ensure target reduction in the absence of cytotoxicity. Secondary qHTS assays included a CMV-luciferase reporter expressed in HEK-293 cells as well as a biochemical assay using recombinant luciferase to detect inhibitors of the reporter enzyme. Compounds that inhibit ATXN2 expression but is not cytotoxic were selected for confirmatory and secondary screens.
PROTOCOL TABLE (as described by Inglese J, Shamu CE and Guy RK. 2007)
SEQUENCE No. (e.g., 1, 2, 3, etc.); […] (e.g., Cells, Incubation, Reagent, etc.); VALUE; DESCRIPTION.
2; Compounds; 23 nL; Kalypsis pintool (Wako USA) equipped with a 1536-well pin head.
3; Enzyme; 1 uL; recombinant firefly luciferase (prepared in 50 mM Tris HCl pH7.5, 10 mM MgCl2, 0.05% BSA, 0.01% Tween20) at final concentration of 10 nM. Wells containing buffer only were used as control (set as 100% inhibition when normalizing data).
4; Incubation; 10 min; room temperature.
5; Detection; Luminescence; Viewlux plate reader (PerkinElmer).
NOTES (numbers refer to Sequence numbers above)
1. Luciferase substrate is added to 1536 well, Greiner white assay plate. Evaporation was prevented by covering assay plates with metal lids containing holes to allow gas diffusion.
2. Compounds were added in a dose response manner with the final concentrations of 57, 11.4, 2.28, 0.46, 0.091, 0.018, 0.0037 uM. Vehicle-only plates, with DMSO being pin-transferred to columns 5-48, were inserted uniformly at the beginning and the end of each library to monitor and record any shifts in assay performance.
3. Recombinant firefly luciferase (10 nM final concentration) is added to the assay plate.
5. End-point luminescence is then measured on the Viewlux (PerkinElmer) imager equipped with a clear emission filter using a 2 sec exposure.
Inglese J, Shamu CE and Guy RK, Reporting data from high throughput screening of small molecule libraries, Nature Chemical Biology, 2007, 3(8): 438-441. doi.org/10.1038/nchembio0807-438.
Turning to `O=C(CCc1ccccc1)NC(c1cccs1)c1cc(Cl)c2cccnc2c1O` (stereo unspecified), the “activity change, negative = inhibition” value is -2.15% (inactive).

As for `Cc1cc(C)nc(N/N=C2/CCCC/C2=C\c2ccccc2)n1`, the “activity change, negative = inhibition” value is -3.98% (inactive).

As for `Cc1cc(NC(c2cccnc2)c2ccc3cccnc3c2O)no1` (stereo unspecified), the “activity change, negative = inhibition” value is -3.83% (inactive).

As for `CS(=O)(=O)c1ccc(Nc2nc(C(N)Cc3ccc(Cl)cc3)cs2)cc1` (stereo unspecified), the “activity change, negative = inhibition” value is 0.635% (inactive).

For the molecule `Cc1cccc(OCC(=O)Nc2ccc3c(c2)nc(CCN2CCN(c4ccccn4)CC2)n3C)c1`, the “activity change, negative = inhibition” value is -8.57% (inactive).

Regarding `CC(CCc1ccccc1)NC(=O)c1ccc(C(=O)NC(C)CCc2ccccc2)cc1` (stereo unspecified), the “activity change, negative = inhibition” value is 1.04% (inactive).

For `Clc1ccc(C[n+]2cc(-c3ccccc3)n3c2CCCCC3)c(Cl)c1`, the “activity change, negative = inhibition” value is 5.15% (inactive).

Regarding `Cc1nc2ccccc2c(=O)n1/N=C/c1c(O)ccc2oc3c(c12)CCCC3`, the “activity change, negative = inhibition” value was -0.379% (inactive).

Regarding `COc1ccccc1/C=C/CN1CCCC(CO)(Cc2cccc(Cl)c2)C1` (stereo unspecified), the “activity change, negative = inhibition” value was 2.16% (inactive).

Regarding `Cn1c2ccccc2c(=O)c2c(=O)n(C3CCCCC3)c(-c3cccs3)nc21`, the “activity change, negative = inhibition” value is -7.28% (inactive).

Take `CCCC(NCC(O)COc1ccc(-c2ccccc2)cc1)c1ccccc1` (stereo unspecified): the “activity change, negative = inhibition” value was -3.86% (inactive).

Take `CCn1cc(Cl)c(C(=O)N2N=C(c3ccc4ccccc4c3)CC2c2ccccc2O)n1` (stereo unspecified): the “activity change, negative = inhibition” value is -3.47% (inactive).

Regarding `COc1ccc(CC(N)c2csc(NC(=O)c3cccc(OC(F)(F)F)c3)n2)cc1` (stereo unspecified), the “activity change, negative = inhibition” value is -2.7% (inactive).

Turning to `NC(Cc1ccc(C(F)(F)F)cc1)c1csc(Nc2ccc(C(=O)c3ccccc3)cc2)n1` (stereo unspecified), the “activity change, negative = inhibition” value was 0.547% (inactive).

Turning to `Cc1ccc2ccc(C(Nc3ccccn3)c3ccccc3)c(O)c2n1` (stereo unspecified), the “activity change, negative = inhibition” value is -7.07% (inactive).

Consider `OC(CNCCc1ccccc1)COc1ccc(OCC(O)CNCCc2ccccc2)cc1` (stereo unspecified), for which the “activity change, negative = inhibition” value was 3.74% (inactive).

With `O=C(Nc1nc(-c2ccccn2)cs1)Nc1ccc(F)cc1F`, the Potency is 25.1 µM (active).

In the case of `CC(=O)Nc1ccc(N(CC(O)Cn2c3ccccc3c3ccccc32)S(=O)(=O)c2ccc(C)cc2)cc1` (stereo unspecified), the “activity change, negative = inhibition” value is 1.22% (inactive).

With `O=C(NCc1ccccc1Cl)C1CCCN(C(=O)Nc2ccc(F)cc2)C1` (stereo unspecified), the “activity change, negative = inhibition” value was -2.7% (inactive).

As to `COc1ccc(-c2cc(C3CCN(c4ccc(C(C)=O)cc4[N+](=O)[O-])CC3)[nH]n2)cc1`, the “activity change, negative = inhibition” value is -6.65% (inactive).

As for `Cc1nc2c(OCc3ccc(C#N)cc3)cccn2c1N(C)Cc1cccs1`, the “activity change, negative = inhibition” value was 0.28% (inactive).

As to `O=C(Nc1nonc1-c1ccc(Cl)cc1)c1ccccc1`, the “activity change, negative = inhibition” value was 1.38% (inactive).

`Cc1ccc(S(=O)(=O)Nc2ccc(O)c3cccnc23)cc1`: the “activity change, negative = inhibition” value was -7.92% (inactive).

In the case of `CC(C)Nc1nc(NCCOc2ccccc2)c2sccc2n1`, the “activity change, negative = inhibition” value was 0.974% (inactive).

For `COc1cc(OC)cc(-c2cc3nc(C)c(CCC(=O)O)c(C)n3n2)c1`, the Potency is 12.6 µM (active).

On to `O=C(CSc1n[nH]c(-c2ccccn2)n1)Nc1ccc(F)cc1`, for which the “activity change, negative = inhibition” value was -11.7% (inactive).

For `COc1ccccc1NC(=O)CSc1n[nH]c(-c2ccccn2)n1`, the “activity change, negative = inhibition” value is -9.45% (inactive).

Regarding `CCN1CCN(C(c2ccc(C(F)(F)F)cc2)c2ccc3cccnc3c2O)CC1` (stereo unspecified), the “activity change, negative = inhibition” value was -0.327% (inactive).

As to `COc1ccc(CC(N)c2csc(NC(=O)c3ccccc3OC)n2)cc1` (stereo unspecified), the “activity change, negative = inhibition” value was -15.2% (inactive).

On to `COc1ccc(C(=O)Nn2c(SCC(=O)c3ccccc3)nc3ccccc3c2=O)cc1`, for which the Potency is 7.08 µM (active).

`Oc1c(C(Nc2cccc(C(F)(F)F)c2)c2ccncc2)ccc2cccnc12` (stereo unspecified): the “activity change, negative = inhibition” value was 0.225% (inactive).

Values taken from PubChem BioAssay AID1745846 (National Center for Advancing Translational Sciences (NCATS), 2022).
